Screening data deposited in PubChem BioAssay by National Center for Advancing Translational Sciences (NCATS).
In the library only some 5.4% were active in any assay of this set; here they are far more common.
IMPase Li inh: qHTS Assay for Identifying the Cell-Membrane Permeable IMPase Inhibitors: Potentiation with Lithium; CHO-M1 cells, IP1 TR-FRET (IP-One), carbachol + lithium; Potency, µM (top dose mostly 59.4 µM), without a hit: at the top dose activity, negative = IMPase inhibition, most hits filed as inhibitors; 210,000 tested, 0.35% active;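 further: IP1 builds up when IMPase is blocked and the TR-FRET signal falls; potency means the concentration at half of the fitted maximal effect; plate controls were basal vehicle for no effect and high inhibitor control for full effect; nearly all actives have a fitted effect of over 50% in size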
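IP1 accumulation measured by competitive TR-FRET in lysed CHO-M1 cells after 30 min compound exposure at 37C, with a small lithium addition to potentiate weak responses. Hill-equation AC50 from ratio and donor-channel data.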
HPGD inh: qHTS Assay for Inhibitors of HPGD (15-Hydroxyprostaglandin Dehydrogenase); 15-hydroxyprostaglandin dehydrogenase [NAD(+)] (Homo sapiens), P15428; purified HPGD, NADH fluorescence kinetic, PGE2 substrate; Potency, µM, for inactives: at the top dose activity change, negative = inhibition, actives largely listed as inhibitors; 150,000 tested, 4.3% active; AID 894, 2007; active means well fitted inhibition curve with a large enough effect, not every such curve was filed as active; inconclusive means small, poorly fitted or top-dose-only effect, or another doubt; inactive means no such curve, though single readings can be large or run the other way; further: potency means the concentration at half of the fitted maximal effect
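NADH formation kinetics: reaction with 30 uM PGE2 and 1 mM NAD+ (final), 20 nM enzyme, Tris-HCl pH 8 with Tween 20, after 15 min compound preincubation at room temperature. Fluorescence change, last versus first of five reads.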
IMPase inh: qHTS Assay for Identifying the Cell-Membrane Permeable IMPase Inhibitors | Inositol monophosphatase 1 (Rattus norvegicus), P97697 | CHO-M1 cells, IP1 accumulation, HTRF TR-FRET ratio | inhibition (IP1 accumulation), % at 46.1 µM | 120,000 tested, under 10 active; active means well fitted curve in the direction sought with a large enough effect in the signal ratio, not every such curve was filed as active; inconclusive means small, poorly fitted or top-dose-only effect, or a change in a side signal; inactive means no such curve, though single readings can be large or run the other way; the % refers to the signal ratio;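 further: cells stimulated with carbachol in lithium chloride buffer; plate controls were DMSO basal wells for no effect and reference inhibitor wells for full effect; higher means more IMPase inhibition seen as more IP1 and lower FRET ratio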
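The IP-One HTRF competitive assay in carbachol-stimulated CHO-M1 cells quantifies cellular IP1. Compounds spanned up to 46 uM final, and activity is expressed as AC50 from concentration-response fits of the ratio and donor data.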
ALOX15B inhib: qHTS Assay for Inhibitors of 15-hLO-2 (15-human lipoxygenase 2); 110,000 tested, 0.56% active; purified 15hLO-2, xylenol orange hydroperoxide absorbance; Potency, µM (highest dose often 57.1 µM), for inactives: at the top dose activity change, negative = inhibition, most hits filed as inhibitors; AID 881, 2007; further: potency means the concentration at half of the fitted maximal effect; nearly all actives have a fitted effect of over 60% in size
Target sequence (O15296 whole entry, looked up): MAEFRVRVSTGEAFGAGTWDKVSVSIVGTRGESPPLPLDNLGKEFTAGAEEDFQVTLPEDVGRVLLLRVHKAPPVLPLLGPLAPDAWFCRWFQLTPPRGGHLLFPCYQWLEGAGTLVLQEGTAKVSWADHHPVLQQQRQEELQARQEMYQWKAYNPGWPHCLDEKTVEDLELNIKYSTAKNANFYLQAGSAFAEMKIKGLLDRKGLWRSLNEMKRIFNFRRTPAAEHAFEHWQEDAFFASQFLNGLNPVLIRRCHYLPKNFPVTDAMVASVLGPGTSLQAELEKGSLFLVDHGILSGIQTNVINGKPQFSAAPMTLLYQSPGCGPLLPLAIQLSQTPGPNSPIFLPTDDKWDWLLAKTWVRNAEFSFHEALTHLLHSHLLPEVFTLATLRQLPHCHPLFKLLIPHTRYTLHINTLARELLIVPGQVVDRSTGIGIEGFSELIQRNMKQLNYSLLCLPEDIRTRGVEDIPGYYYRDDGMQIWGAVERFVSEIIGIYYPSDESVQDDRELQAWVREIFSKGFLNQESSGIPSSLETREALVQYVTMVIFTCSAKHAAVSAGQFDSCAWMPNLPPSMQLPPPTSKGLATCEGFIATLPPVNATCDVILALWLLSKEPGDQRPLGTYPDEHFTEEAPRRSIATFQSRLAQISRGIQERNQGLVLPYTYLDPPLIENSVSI
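Read-out: hydroperoxide product oxidises ferrous iron, measured as xylenol orange complex via the 573-to-405 nm absorbance ratio after 30 min. Reaction: 50 nM enzyme, 15 min compound preincubation, 45 uM arachidonic acid, 90 min RT, Hepes pH 7.5 with Triton X-100.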
12-hLO inh: qHTS Assay for Inhibitors of 12-hLO (12-human lipoxygenase); Polyunsaturated fatty acid lipoxygenase ALOX12 (Homo sapiens), P18054; purified 12-hLO, xylenol orange hydroperoxide absorbance; 150,000 tested, 0.12% active; AID 1452, 2008; Potency, µM (series often up to 57.1 µM), inactives show at the highest dose activity change, negative = inhibition, actives largely listed as inhibitors; further: potency means the concentration at half of the fitted maximal effect; nearly all actives have a fitted effect of over 55% in size
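Purified human 12hLO (150 nM), preincubated 15 min with compound, then 40 uM arachidonic acid for 30 min, room temperature, Hepes pH 7.0 with 0.01% Triton X-100. Hydroperoxide detected by ferrous iron/xylenol orange; 573/405 nm absorbance ratio gives reaction progress.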
PNC assembly inh: High Content Assay for Compounds that inhibit the Assembly of the Perinucleolar Compartment | AID 2417, 2010 | 140,000 tested, 3.1% active | activity change (PNC), negative = inhibition, % at 10 µM | PC3M PTB-GFP, PNC prevalence imaging, 16 h; active compounds read low;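 active means readout at or below -70, meaning at least 70% loss of cells showing the perinucleolar compartment, a nuclear body marking cancer cells; inconclusive means readout between -30 and a set limit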;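 further: plate controls were DMSO wells for no effect and camptothecin positive control wells for full effect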
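PC3M cells stably expressing PTB-GFP, 750–1000 cells/well, treated 16 h at 37 °C with compound (23 nl of library stock), in duplicate. After paraformaldehyde fixation and Hoechst stain, imaged at 20x; PNC prevalence scored by image analysis.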
Starred values were filed as active, the others as inactive; u = inconclusive; x = no result shown; [ ] = remark or other dose. Unless noted, the call rests on the fitted dose curve; in most records, active means well fitted curve in the direction sought with a large enough effect; inconclusive means small, poorly fitted or top-dose-only effect, or another doubt; inactive means no such curve, though single readings can be large; an effect the other way counts as inactive or inconclusive. Unless noted, on the % scale 0 is the no-effect control and ±100 the full control effect.

SMILES | IMPase Li inh | HPGD inh | IMPase inh | ALOX15B inhib | 12-hLO inh | PNC assembly inh
CC(=O)Oc1ccc2c(=O)c(-c3ccccc3)c(C)oc2c1 | 2% | x | x | x | x | x
O=C(Nc1nccs1)c1sc2ccccc2c1Cl | -15% | 13µM* | 8 | 5% | 2% | 18
COc1ccc(S(=O)(=O)N2CCCC(C(=O)NC3CCCCC3)C2)cc1 (centres undefined) | 29%[38.3 µM] | -17% | -11 | 3% | 1% | -102*
N#CCCn1c(=O)c(CCc2ccccc2)nc2cnc(N3CCOCC3)nc21 | -26% | u | x | 0% | -7% | x
O=C(NC1CC1)c1cccc(Nc2ccc(-c3ccc4c(c3)OCCO4)nn2)c1 | 21%[38.3 µM] | 28µM* | 3 | 4%[2.29 µM] | -6% | 6
COC(=O)c1ccccc1SC1CC(=O)N(c2ccccc2)C1=O (centres undefined) | 1% | 14µM* | x | x | 6% | u
O=C(COC(=O)c1ccccc1Nc1ccc(SC(F)F)cc1)NCc1ccco1 | -3%[38.3 µM] | 14µM* | 6 | u | -2% | 25
C#CCn1c(=NC(=O)c2ccc(Br)s2)sc2cc(NC(C)=O)ccc21 | u | -8% | x | x | 0% | 5
COc1ccc(C(=O)c2sc3nc(C)cc(-c4cccs4)c3c2N)cc1OC | 7% | -11% | x | x | -2% | -82*
Cc1ccc(SCC(=O)NCC2CCCO2)cc1 (centres undefined) | 1% | x | x | x | x | x
O=C(O)CSCc1cccc2ccccc12 | -3% | -9% | x | 16%[11.4 µM] | 3%[11.4 µM] | x
C/C(N)=C(/C#N)C(=O)CSc1nc2ccccc2c(=O)n1-c1ccc(C)cc1 | u | -20% | 5 | x | 3% | -26
O=S(=O)(Cc1cc(Oc2ccccc2)nc(-c2ccccc2)n1)c1ccccc1 | 16%[38.3 µM] | -15% | 9 | -2% | -8% | -102*
O=C(Cn1cc(C(F)(F)F)cc(Cl)c1=O)Nc1cccc(Cl)c1 | 10µM* | u | 4 | x | 0% | u
COc1ccc(S(=O)(=O)N(C)c2ccc(C(=O)N3CCC(C(N)=O)CC3)cc2)cc1OC | -1% | x | x | x | x | x
CC1CCN(c2ccc(C(=O)O)cc2N)CC1 | x | x | 1 | -10% | -3% | 9
COC(=O)C(C)N(C(=O)c1cccc(Cl)c1)c1c(C)cccc1C (centres undefined) | 49%[38.3 µM] | -8% | 7 | 2% | 4% | -92*
COc1cccc(-c2nn3c(-c4ccco4)nnc3s2)c1 | 11µM* | u | -7 | -19% | -20% | -14
O=C(NCc1ccc(N2CCCC2=O)cc1)NC1CCCCC1 | 19%[38.3 µM] | 22µM* | -5 | -2% | -2% | -1
Cn1c2ccccc2c2c(C(=O)N3CCN(c4ccccc4)CC3)cn(C3CCCC3)c(=O)c21 | 27%[38.3 µM] | u | -8 | 12% | -6% | -113*
Cc1ccc(/C=C2\SC(N3CCN(C(c4ccccc4)c4ccccc4)CC3)=NC2=O)o1 | 26% | 3.5µM* | x | x | -12% | -24
CCN(CC)S(=O)(=O)c1ccc(-c2nnco2)cc1 | 2% | -10% | -3 | x | -4% | -100*
Cc1nnc(C)n1/N=C/c1ccccc1 | -10%[38.3 µM] | 6% | 5 | -5% | 4% | 24
CCCCCc1c(C)nc(N2CCc3ccccc3C2)[nH]c1=O | 12%[38.3 µM] | -20% | 2 | -3% | 3% | -117*
Cc1cc(F)c(F)cc1C(=O)N1CCCC1 | 6% | x | x | x | x | x
SMILES | IMPase Li inh | HPGD inh | IMPase inh | ALOX15B inhib | 12-hLO inh | PNC assembly inh
O=C(O)c1cc(-c2ccc(-c3ccc(-c4cc(C(=O)O)c5cc(Cl)ccc5n4)cc3)cc2)nc2ccc(Cl)cc12 | -9% | u | x | -20%[11.4 µM] | -2%[11.4 µM] | x
Cn1c(=O)c(=O)n(C)c2cc(N3CCCC3)c(NC(=O)c3ccc(C(C)(C)C)cc3)cc21 | x | x | 1 | x | x | x
COc1ccccc1CN(Cc1nc2ccccc2c(=O)[nH]1)C(=O)Nc1ccccc1C | 30%[38.3 µM] | -11% | 3 | 1% | 1% | -115*
CC(C(=O)NCCN1C(=O)S/C(=C\c2cccnc2)C1=O)N1C(=O)c2ccccc2C1=O (centres undefined) | 4% | -6% | x | x | -2% | -105*
COc1cc(/C=N/NC(=O)c2cc(-c3ccccc3)n[nH]2)cc(OC)c1OC | x | u | x | x | -5% | x
COc1ccc(/C=N/NC2=NCCCCC2)c(OC)c1 | 10% | x | x | x | x | x
COc1ccccc1C(=O)Nc1ccccc1N1CCN(S(C)(=O)=O)CC1 | 26%[38.3 µM] | u | 3 | -1%[2.29 µM] | 6% | -91*
O=C(c1cn(-c2ccccc2)nc1-c1ccc(F)cc1)N1CCOCC1 | 10%[38.3 µM] | -10% | 1 | 6% | 2% | -10
CCCCNc1nc2c(S(=O)(=O)c3ccccc3)nnn2c2ccccc12 | 8.9µM* | x | x | x | x | x
Cn1cc([N+](=O)[O-])c(C(=O)Nc2ccc(C(=O)N3CCCCC3)cc2)n1 | 5% | 0.4µM* | x | x | -1% | u
FC(F)Oc1ccc(NC(=S)NCc2ccccc2)cc1Cl | 60%[38.3 µM] | 14µM* | 3 | u | u | -1
COc1ccc(OC)c(NC(=O)Cc2c(C(=O)O)n(C)c3ccc(C)cc23)c1 | x | x | 8 | x | x | x
COC(=O)c1c(NC(=O)Cc2cccs2)sc(C)c1C | 19%[38.3 µM] | -15% | -1 | -4% | -4% | -14
COc1ccccc1N1CCN(C(=O)CCn2c(=O)[nH]c3ccccc3c2=O)CC1 | 14%[38.3 µM] | -6% | -8 | -3% | 8% | -107*
CC(C)(C)c1ccc(C(=O)NC(=S)NCC2CCCO2)cc1 (centres undefined) | x | x | -3 | x | u | -19
Nc1ccc(S(=O)(=O)NCCS(=O)(=O)O)cc1 | 3% | 4% | x | -8%[11.4 µM] | 0%[11.4 µM] | x
Cc1cc(=O)oc2c(OS(C)(=O)=O)c(OS(C)(=O)=O)ccc12 | 1% | -10% | x | -6%[11.4 µM] | 2%[11.4 µM] | x
Cc1cccc(C(=O)NNC(=O)c2cccc(C)c2)c1 | -10% | -1% | x | x | 5% | 2
Cc1ccn2cc(CCNC(=O)CC(C)(C)C)nc2c1 | 2% | u | 2 | x | 1% | -100*
c1ccc(CNc2ncnc3c2cnn3-c2ccccc2)cc1 | x | x | 4 | -2% | -3% | 22
COC(=O)C(NC(=O)COc1ccccc1)(Nc1nc2c(s1)CCCC2)C(F)(F)F (centres undefined) | 13% | 35µM* | 20 | x | 0% | -14
